Shown are actives, neighbours in structure and some others; about 4.7% of the full set was active somewhere.
tim10-1 inh – tim10-1 yeast growth inhibition; 330,000 tested, 2.2% active; AID 463190; inhibition, % at 20 µM; S. cerevisiae tim10-1 ts strain growth, BacTiter-Glo, 24 h;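 active = inhibition of at least 40%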;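 also: mutant grown at 25 °C; 0% = DMSO wells with yeast and 100% = wells holding no yeast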
TIM10 inh – inhibits growth of TIM10 yeast strain; 330,000 tested, 1.4% active; S. cerevisiae TIM10 strain growth, BacTiter-Glo luminescence, 24 h; inhibition, % at 10 µM;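 active = inhibition of 40% or more at the single tested concentration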;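 also: wild-type TIM10 isogenic control strain grown at permissive 25 °C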
PfHsp90 yeast 2 – inhibits growth of yeast expressing Plasmodium falciparum Hsp90; S. cerevisiae expressing PfHsp90, BacTiter-Glo ATP, 48 h; yeast lacking PDR1 and PDR3 efflux regulators; inhibition, % at 9.4 µM; 310,000 tested, 0.32% active;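 active = every replicate shows inhibition above about 80%, whatever the replicate mean, limit read from the data; inconclusive = mean inhibition reaches the set limit but some replicate falls short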;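 also: 0% = DMSO neutral controls and 100% = 20 µM radicicol positive controls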
tim23-1 inh – growth inhibitors of tim23-1 mutant yeast; S. cerevisiae tim23-1 growth, BacTiter-Glo luminescence, 24 h; inhibition, % at 20 µM; 330,000 tested, 1.3% active; AID 463212;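 active = growth inhibition of the mutant yeast at or above 50%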;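 also: temperature-sensitive mutant grown at 25 °C; plate controls were DMSO-treated mutant yeast for no effect and medium wells lacking yeast for full effect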
SKKanGAS inh – inhibitors of SKKanGAS S. pyogenes growth in kanamycin (SK-promoter or general growth effect) | BacTiter-Glo, 6 h | inhibition, % at 7.5 µM | 300,000 tested, 1.3% active | AID 1662;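 active = mean replicate score, as percent of positive control median, at least 50; inconclusive = mean below 50 but one replicate at or above 50; inactive = mean and every replicate below 50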;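 also: strain carries kanamycin resistance gene driven by streptokinase promoter and grows in 40 µg/ml kanamycin; loss of luminescence reflects streptokinase promoter inhibition or plain growth inhibition; 0% = median of DMSO wells and 100% = positive control at its reference dose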
ATG4B inhibitor – inhibitors of human ATG4B cysteine protease; ATG4B cleavage of LC3-PLA2, NBD-HPC fluorescence, 1 h; AID 504462; 340,000 tested, 0.51% active; Q9Y4P1; inhibition, % at 8.33 µM; in the data active = inhibition above about 40%
Target sequence (Q9Y4P1 whole entry, looked up): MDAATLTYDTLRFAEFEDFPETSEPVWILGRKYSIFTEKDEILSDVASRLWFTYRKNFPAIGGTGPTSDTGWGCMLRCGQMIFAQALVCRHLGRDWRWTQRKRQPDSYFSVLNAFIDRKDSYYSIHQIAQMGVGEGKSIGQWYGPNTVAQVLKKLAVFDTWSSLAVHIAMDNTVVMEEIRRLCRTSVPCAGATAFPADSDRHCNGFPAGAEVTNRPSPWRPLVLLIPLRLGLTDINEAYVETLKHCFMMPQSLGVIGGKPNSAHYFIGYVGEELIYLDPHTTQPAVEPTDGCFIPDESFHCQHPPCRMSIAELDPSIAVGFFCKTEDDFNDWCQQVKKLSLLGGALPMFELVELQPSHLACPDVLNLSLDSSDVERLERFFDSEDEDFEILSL
tim10-1 confirm – confirmation of tim10-1 mutant yeast growth inhibitors; shares compounds with tim10-1 inh; S. cerevisiae tim10-1 ts strain growth, BacTiter-Glo, 24 h; 7,400 tested, 56% active; inhibition, % at 20 µM;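 active = inhibition of yeast growth at or above a set limit in either of two repeat tests at 20 µM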;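 also: tim10-1 mutant grown at permissive 25 °C to find synthetic lethal compounds; 0% = DMSO yeast wells and 100% = medium wells without yeast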
tim10 confirm – TIM10 yeast growth inhibition, confirmed | shares compounds with TIM10 inh | S. cerevisiae tim10 strain growth, BacTiter-Glo luminescence, 24 h | inhibition, % at 10 µM | 4,600 tested, 63% active;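 active = inhibition of yeast growth at or above a set limit in either of two replicates at 10 µM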;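 also: this counterscreen used the strain with wild-type TIM10; 0% = yeast with DMSO and 100% = medium wells lacking yeast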
tim23-1 confirm – tim23-1 yeast growth inhibition, confirmed. S. cerevisiae tim23-1 growth, BacTiter-Glo luminescence, 24 h. inhibition, % at 20 µM. shares compounds with tim23-1 inh. 4,400 tested, 83% active;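 active = inhibition above about 39% in either of two replicate wells at 20 µM, limit read from the data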;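 also: temperature-sensitive tim23-1 mutant grown at 25 °C; 0% = DMSO wells with yeast and 100% = medium wells without yeast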
ATG4B confirm – confirmation of human ATG4B inhibitors; inhibition, % at 8.33 µM; 320 tested, 92% active; ATG4B protease fluorescent substrate cleavage assay; AID 504757; shares compounds with ATG4B inhibitor; in the data active = inhibition above about 39%
PLA2 counter – counter-screen for ATG4B inhibitors: human phospholipase A2. shares compounds with ATG4B inhibitor. purified PLA2, NBD-C6-HPC fluorescence, 45 min. inhibition, % at 8.33 µM. 1,600 tested, 66% active; in the data active = inhibition above about 50%
Target sequence (P04054 whole entry, looked up): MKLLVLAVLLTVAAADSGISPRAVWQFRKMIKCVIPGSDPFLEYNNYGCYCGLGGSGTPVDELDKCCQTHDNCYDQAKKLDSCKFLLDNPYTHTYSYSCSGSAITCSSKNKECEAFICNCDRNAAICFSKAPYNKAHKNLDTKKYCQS
* = called active by the depositor; ? = inconclusive; . = not tested or not shown.

SMILES	tim10-1 inh	TIM10 inh	PfHsp90 yeast 2	tim23-1 inh	SKKanGAS inh	ATG4B inhibitor	tim10-1 confirm	tim23-1 confirm	others
C=CCn1c(SCc2cc([N+](=O)[O-])cc3c2OCOC3)nc2cc(C(=O)O)ccc2c1=O	-9	-2	4	13	9	-8	.	.
Cc1ccc(C(=O)N/N=C(/CC(=O)c2cccs2)C(F)(F)F)cc1	47*	27	-40	47	1	41*	29*	.	PLA2 counter=28
O=C(Nc1ccccc1)OCc1ccccn1	-2	-2	3	0	-5	-13	.	.
COc1ccc(OC)c(N(CC(=O)NC2CCCCCC2)S(=O)(=O)c2ccc(C)cc2)c1	31	19	-27	37	3	3	.	.
COC(=O)c1ccc2c(c1)C(C)(C)C(/C=C/c1ccc(O)cc1)=[N+]2C	67*	56*	42	73*	3	3	64*	68*	tim10 confirm=55*
CC(=O)NCc1nc2ccccc2n1Cc1ccccc1C	13	10	2	16	-6	6	.	.
CCOc1ccccc1NC(=O)c1ccc2c(c1)C(=O)N(CC(C)C)C2=O	0	-2	21	-10	-3	-4	.	.
CCOC(=O)c1cnc(NCc2ccccc2)nc1C	11	18	-3	29	6	-4	.	.
CC(c1ccc(Cl)cc1)n1c(-c2ccc3ccccc3n2)n[nH]c1=S (stereo not given)	37	30	-6	48	-6	2	.	.
Cc1ccc(N=N/C(=C\O)C(=O)c2ccc(Cl)cc2)cc1	48*	36	107*	60*	?	10	42*	63*
COc1cccc(Cn2cc(-c3cccc(C(F)(F)F)c3)nn2)c1	42*	-1	-20	-10	7	50*	23	.	PLA2 counter=68*
CCOc1cc(-c2c(C#N)c(N)nc3c2CCc2ccccc2-3)ccc1O	14	17	-42	25	4	10	.	.
CCc1c(C)nc(Nc2nc(C)c3cc(OC)ccc3n2)[nH]c1=O	42*	46*	-11	53*	-2	-13	31*	52*	tim10 confirm=-9
CCc1ccccc1N(C(=O)c1snc(C(N)=O)c1N)C(C(=O)NCC1CCCO1)c1ccc(OC)c(OC)c1 (stereo not given)	11	-5	-11	15	-5	2	.	.
CCCCCCCCCCCCN1[C@@H](CC(=O)O)c2cc(C(F)(F)F)ccc2S1(=O)=O	64*	-4	-3	4	89*	59*	14	.	PLA2 counter=72*
O=C(CSCc1ccccc1)N1CCN(c2ccccc2)CC1	24	-6	19	14	-4	-4	.	.
O=S(=O)(Oc1ccc(C(=S)N2CCOCC2)cc1)c1ccc(Cl)cc1	12	-1	-15	29	-1	10	.	.
Cc1cc(Cl)c2oc(C(=O)N(C)CC3CCOCC3)c(C)c2c1	32	6	13	33	-8	-3	.	.
COc1ccc(C(=O)NC(=S)NC(C)c2ccccc2)cc1 (stereo not given)	37	36	-14	31	-10	7	.	.
COc1ccc(OC)c(S(=O)(=O)NCC(c2ccco2)N2CCc3ccccc3C2)c1 (stereo not given)	27	18	.	22	2	-7	.	.
Cc1ccccc1/C(N)=N/OC(=O)c1ccc(F)cc1	44*	73*	-7	74*	10	-2	43*	67*	tim10 confirm=56*
S=c1[nH]c(-c2ccccc2)cn1/N=C/c1ccncc1	13	-20	27	20	-8	3	.	.
CC(=O)OC1CC(C)N(C(=O)c2ccccc2)c2ccc(C)cc21 (stereo not given)	20	16	.	13	4	0	.	.
C#CCOCCOCCOCCNc1nc(N2CCN(C(=O)CCCCCCCCCCNC(=O)[C@H](CCCCN)n3cc(C)nn3)CC2)nc(N2CCN(C(=O)CCCCCCCCCCNC(=O)[C@H](CCCN=C(N)N)n3cc(C[C@@H](C)CC)nn3)CC2)n1	40*	9	.	50*	.	69*	13	64*	PLA2 counter=70*
O=Cc1ccc(OCc2cccc(C(F)(F)F)c2)cc1O	45*	14	-26	57*	.	57*	48*	42*	PLA2 counter=77*
SMILES	tim10-1 inh	TIM10 inh	PfHsp90 yeast 2	tim23-1 inh	SKKanGAS inh	ATG4B inhibitor	tim10-1 confirm	tim23-1 confirm	others
Cc1ccccc1C(=O)O/N=C(\N)c1ccccc1	55*	53*	-11	57*	5	1	58*	68*	tim10 confirm=50*
Cc1ccc(C)c(N2CCN(C(=O)c3ccc(NC4=NC5CS(=O)(=O)CC5S4)cc3)CC2)c1 (stereo not given)	8	-5	-12	17	1	-16	.	.
Cc1cccc(C)c1NC(=O)c1cccc2c1C(=O)N(C1CCCCC1)C2	56*	18	0	55*	-1	0	11	38
Cc1cccc(NC(=S)NNC(=O)c2csc3c2CCCC3)c1	45*	43*	6	20	33	43*	45*	.	tim10 confirm=16;ATG4B confirm=71*;PLA2 counter=43
CC1CCN(c2cc(N)c(Cl)cc2[N+](=O)[O-])CC1	52*	41*	3	72*	8	6	37*	65*	tim10 confirm=-12
CCOc1cc(/C=C2\C(=O)N(c3nc(-c4ccc(Br)cc4)cs3)N=C2c2ccccc2)ccc1O	47*	10	-11	24	73*	53*	15	.	ATG4B confirm=66*;PLA2 counter=47
CC/C(=N\NC(=S)Nc1ccc(OC)cc1)c1ccc(OC(F)F)cc1	54*	34	-19	53*	-11	-3	46*	43*
CCC(CC)C(=O)Nc1nc(-c2ccc3c(c2)CCN3C(=O)C2CC2)c(C)s1	17	26	-1	7	15	0	.	.
O=C(OCC(=O)N1CCOCC1)c1cccc(F)c1	13	-1	13	10	3	0	.	.
Cc1ccc2nc(Cl)c(/C=C/C(=O)c3ccco3)cc2c1	44*	51*	12	64*	-5	5	28	50*	tim10 confirm=52*
C(=C\c1ccccc1)/CSc1nnc(-c2ccccc2)n1Cc1ccco1	44*	4	.	38	1	67*	26	.	PLA2 counter=66*
